# Data from PubChem BioAssay AID504834 (National Center for Advancing Translational Sciences (NCATS), 2011).
# About 22,000 (6.9%) of roughly 320,000 compounds were called active. About 27% were inconclusive and are not listed. The entries come from a sample that favours actives as a whole. Entries that show only a call come without a potency. Unmarked numbers belong to inactive results. The call rests on the fitted dose curve; in most records, active means well fitted inhibition curve with a large enough effect; inconclusive means small, poorly fitted or top-dose-only effect, or another doubt; inactive means no such curve, though single readings can be large or run the other way.
# Assay: Primary qHTS for delayed death inhibitors of the malarial parasite plastid, 96 hour incubation
# Conditions: P. falciparum luciferase reporter growth; series mostly up to 28.7 µM
# Summary of the method: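 Compounds incubated with erythrocytes infected by luciferase-expressing P. falciparum (2% hematocrit, 0.05% parasitemia final) for 96 hours, 37 C in 5% CO2. Growth inhibition scored as decreased luciferase luminescence.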
# Potency means the concentration at half of the fitted maximal effect.
SMILES,Potency,"activity change, negative = inhibition"
Cc1ccc(N2C(=O)C3C4C=CC(CC4)C3C2=O)cc1Br (stereo not given),inactive,
O=[N+]([O-])c1cccc(Nc2c3ccccc3nc3ccccc23)c1,inactive,
CCc1ccc(NC(=O)N[C@H](C(=O)O)C(C)CC)cc1 (stereo not given in full),inactive,
COc1cc2c(cc1NC(=O)COC(=O)/C=C/c1ccccc1)oc1ccccc12,inactive,
CN(C)C(=O)Cn1c(=O)n(S(=O)(=O)c2ccccc2)c2ccccc21,inactive,
CCOc1ccc(NC(=O)CCC(=O)NNC(=O)NC2CCCCC2)cc1,inactive,
CCC1(c2ccccc2)NC(=O)N(CC(=O)c2ccc3c(c2)OCO3)C1=O (stereo not given),inactive,
CCOc1ccc2c(c1)c(=O)c(S(=O)(=O)c1ccc(C)cc1)cn2CC,inactive,
O=C(Nc1ccc(F)cc1)c1ccc(S(=O)(=O)NCc2cccnc2)cc1,inactive,
O=C(c1ccc2nc(N3CCOCC3)sc2c1)N1CCN(c2ccc(Cl)cc2)CC1,inactive,
COc1ccc(-n2c(C)cc(C(=O)CN3C(=O)NC4(CCc5ccccc54)C3=O)c2C)cc1 (stereo not given),1.17 µM (active),
O=C(N/N=C/c1cccc(OC(=O)c2ccc([N+](=O)[O-])cc2)c1)c1cccnc1,inactive,
COc1ccc(C(=O)CCc2ccccc2O)c(OC)c1,inactive,
COc1cccc(NC(=O)c2ccc(Cn3cc([N+](=O)[O-])cn3)o2)c1,inactive,
CCOC(=O)C(O)(c1ccc(N)c(OC)c1)C(F)(F)F (stereo not given),2.62 µM (active),
c1cnc(N2CCN(c3ccc4ccccc4n3)CC2)nc1,inactive,
O=C(Nc1ccccc1-c1ccccc1)c1ccccc1[N+](=O)[O-],inactive,
O=C1Nc2cc(C(=O)N3CCN(c4ccc(F)cc4)CC3)ccc2NC1CSCc1cccc(F)c1 (stereo not given),inactive,
COc1ccc(C[C@H]2CN3C(=NC[C@H]3C)N2CCNC(=O)CCC2CCCCC2)cc1,6.57 µM (active),
CCCOc1ccc(NC(=O)C2OC3OC(C)(C)OC3C3OC(C)(C)OC23)cc1 (stereo not given),10.4 µM (active),
COc1ccc(N(CC(=O)NCCSCc2cccc(Cl)c2)S(C)(=O)=O)cc1,inactive,
CCCCCNC(=O)C1c2ccccc2Oc2ccccc21,inactive,
O=C(Nc1ccccc1)N1CCN(C(=O)Nc2ccccc2)CC1,inactive,
COc1ccc(S(=O)(=O)N2CCN(C(C)C(=O)Nc3ccc(C(C)C)cc3)CC2)cc1 (stereo not given),inactive,
CCOc1ccc(S(=O)(=O)NCCC(=O)N2CCCCCCC2)cc1,inactive,
O=C(NC1CCCC1)c1cc(-c2ccccc2)on1,inactive,
O=[N+]([O-])c1ccc2oc(-c3cccc(O)c3)nc2c1,inactive,
COc1ccccc1N=C1SC(C)CN1C(=O)C1CCC1 (stereo not given),10.4 µM (active),

SMILES,Potency,"activity change, negative = inhibition"
Cc1ccc2cccc(OCCCOc3ccccc3CO)c2n1,inactive,
Cc1ccccc1-n1c(SCC(=O)NCc2cccs2)nnc1-c1ccncc1,inactive,
O=C(c1cnc(Cl)c(Cl)c1)N1CCN(S(=O)(=O)c2ccc(F)cc2)CC1,inactive,
Cc1ccn2c(=O)c(NC(=O)c3cccc4ccccc34)c(C)nc2c1,inactive,
CC(C)c1ccc(/C=C2\NC(=O)NC2=O)cc1,inactive,
Cc1cc(C)c2c(-n3cccc3)c(NC(=O)OCc3ccccc3)sc2n1,13.1 µM (active),
COc1ccc2[nH]c(=O)c(CN(CC3CCCO3)C(=O)Nc3ccccc3)cc2c1 (stereo not given),inactive,
COc1ccc(C(=O)NNS(=O)(=O)c2ccc(C)cc2)cc1,inactive,
CCOc1ccc(NC(=O)COC(=O)C2CCC(=O)N2)c([N+](=O)[O-])c1 (stereo not given),inactive,
COC(=O)c1cc(C(=O)NC(C)C2CC3CCC2C3)cc([N+](=O)[O-])c1 (stereo not given),inactive,
N=c1c2c(-c3ccccc3)c(-c3ccccc3)n(Cc3ccccc3)c2ncn1CCCO,4.65 µM (active),
COC(=O)c1ccc(NC(=O)CSc2nncn2-c2cccnc2)cc1,inactive,
Cc1ccc(C(=O)COC(=O)CCN2C(=O)C3C4CCC(C4)C3C2=O)cc1C (stereo not given),inactive,
Cc1ccc(S(=O)(=O)N/N=C(\c2ccccc2)C2CC2)cc1,inactive,
COc1ccc(CNC(=O)CCN2C(=O)c3ccccc3C2=O)cc1,inactive,
CCOc1ccc(NC(=O)CN(C)C(=O)Cn2c(=O)cnc3ccccc32)cc1OCC,inactive,
O=Cc1cn(-c2ccccc2)nc1-c1ccccn1,inactive,
O=C(c1cccc(Br)c1)N1CCN(C2=NS(=O)(=O)c3ccccc32)CC1,inactive,
Cc1ccc2c(c1)N(CC(=O)N1CCOCC1)C(=O)CO2,inactive,
COc1ccc(CCc2nnc(CCC(=O)NCc3cnn(-c4ccccc4C)c3)o2)cc1,9.28 µM (active),
Cc1nc(-c2ccc(F)cc2)c(CC(=O)N(C)CC(=O)Nc2c(C)cccc2C)s1,inactive,
CN(CC#CCC(c1ccccc1)c1ccccc1)C(C)(C)C,4.65 µM (active),
C=CCn1c(SCc2cc(C(=O)OC)c(C)o2)nnc1-c1ccncc1,,-0.417% [at 5.75 µM]
COc1ccc(-c2noc(CNC(=O)C(C)Oc3ccccc3)n2)cc1 (stereo not given),13.1 µM (active),
CC[N+](CC)(CC)CCCCCCCCCC[N+](CC)(CC)CC,0.37 µM (active),
CCOc1ccccc1Nc1ccc(C(=O)O)cc1[N+](=O)[O-],inactive,
COc1ccc(NC(=O)NC2CC3CCCC(C2)N3Cc2ccccc2)cc1 (stereo not given),inactive,
